Drawing on ChEMBL document CHEMBL4513216, “Probing the Open Global Health Chemical Diversity Library for Multistage-Active Starting Points for Next-Generation Antimalarials” (ACS Infect Dis, 2020), this text covers INHIBITION for 58 molecules.

In all, about 69,000 compounds went through this assay and about 8,600 (12%) showed an effect of 50% or more. This is one part of a sample in which strong results are shown more often than they occur.

The test concerns Plasmodium berghei. Briefly: Screen against P. berghei liver stage (PbLuc), transformed with Luciferase, at 10uM. Type of test: functional, HepG2. The following applies: tested at 10 uM.
In the case of `COCCNC(=O)Nc1ccc(-n2cncn2)c(F)c1`, the INHIBITION turned out to be 58.2%.

For the molecule `COc1ccccc1C(NCc1ccc(SC)cc1)c1nccn1C` (stereo not drawn), the INHIBITION was determined as 29.06%. Regarding `CCOCC1CN(Cc2ccc(OC)cc2)Cc2nn(C)cc21` (stereo not drawn), the INHIBITION is 30.7%.

For the molecule `NC(=O)c1ccccc1Oc1cccc(C2CCCNC2)n1` (stereo not drawn), the INHIBITION was -13.2%. Consider `COCCCn1ccnc1-c1cnc(OC)nc1`, for which the INHIBITION was 10.1%. For the molecule `c1ccc2c(c1)C(NC1CCCC1)CC21CCNCC1` (stereo not drawn), the INHIBITION came to 71.1%. Regarding `CC(=O)Nc1nc(C)c(S(=O)(=O)NCCc2cccnc2)s1`, the INHIBITION amounted to 13%. As for `Cc1cccc(CN2CCCC2c2cccc(Nc3nccs3)n2)c1` (stereo not drawn), the figure is 72%; as for `CCn1cc(CN2CCCC(c3[nH]ncc3-c3ccc(C)cc3)C2)cn1` (stereo not drawn), 70.9%.

Take `CCNC(=O)[C@@H]1C[C@H](NC(=O)c2cncnc2C)CN1Cc1ccsc1`: the INHIBITION was 22.6%. Regarding `Cc1nc(CNC(=O)NC2CCN(c3ncccc3Cl)C2)no1` (stereo not drawn), the INHIBITION turned out to be 25.4%. Consider `COc1cc(CNC(C)c2nnc3n2CCC3)cc(OC)c1` (stereo not drawn), for which the INHIBITION stood at 37.8%. For the molecule `COc1cccc(OC)c1CN1CC(O)CN(S(C)(=O)=O)CC1=O` (stereo not drawn), the INHIBITION came to 46.4%. As for `CC(=O)Nc1ccc(-n2cncn2)c(F)c1`, the figure is -6.91%. With `Cc1nc(CN2C(=O)COC3(CCN(Cc4ccsc4)CC3)C2C)cs1` (stereo not drawn), the INHIBITION is reported as 38.2%.

As for `CSCCCN1C[C@H](NC(=O)c2ccc(C#N)nc2)[C@@H](C2CC2)C1`, the INHIBITION worked out at 27.4%. As for `CC(=O)NCC1CCN(C(=O)c2ccc(Sc3ccccn3)cc2)CC1`, the figure is 14.4%; as for `Cc1nc(C2CCCN(C(=O)CCCn3cccn3)C2)sc1C` (stereo not drawn), -23.9%; as for `Cc1cc(N2CCC(N(C)Cc3cc(=O)c(O)co3)CC2)nc(C)n1`, 28.7%. As to `Cc1cc(-c2cccc(C(=O)O)c2)nc(C2CCN(C(C)C)CC2)n1`, the INHIBITION was 56%. As for `O=C(CCOc1ccccc1F)N1CCOCC1`, the figure is 48.2%; as for `Cc1oc(C(=O)O)cc1S(=O)(=O)Nc1cc(F)ccc1F`, 21%. As to `O=C(Cn1cncn1)NCC1(O)CCCc2ccccc21` (stereo not drawn), the INHIBITION was found to be 10.9%. As for `COc1ccc(C2=CCN(C(=O)CN(C)S(C)(=O)=O)CC2)cc1`, the figure is -11.4%; as for `CCO[C@@H]1CCN(C(=O)c2ccc[nH]2)[C@@H]1Cc1cnn(C)c1`, 29%; as for `Cc1sc(Oc2ccccc2Cl)nc1C(=O)O`, 18.14%. Turning to `CCN(c1cccc(F)c1)S(=O)(=O)c1cc(C(=O)O)cc2c1CCC2`, the INHIBITION is on record as 38.6%.

As to `Cc1csc([C@H]2C[C@@H]3CCN(C(=O)c4ccnnc4)C[C@H]3O2)n1`, the INHIBITION is recorded as 4.61%. Take `O=C(c1ccc(=O)[nH]c1)N1CCc2c(nc(-c3cccnc3)[nH]c2=O)C1`: the INHIBITION is given as 61.8%. As for `OCCn1cc(CN2CCN(CCOCC(F)(F)F)CC2)cn1`, the figure is 54.9%; as for `COc1ccc2c(c1)NC(C1CCN(C(=O)C3CC3)CC1)NS2(=O)=O` (stereo not drawn), -30.9%; as for `Cc1ccc(C(=O)Cc2c(Cl)nc3n(C)c(=O)n(C)c(=O)n23)cc1`, 85%.

For `COCC(=O)N1CCC(c2cc(-c3ccc(OC)cc3)n[nH]2)C1` (stereo not drawn), the INHIBITION is listed as -50.3%. As for `O=C1NCCN(C(=O)CCN2CCCO2)C1c1cccc(F)c1` (stereo not drawn), the figure is 5.15%; as for `O=C(c1cscn1)N1CCc2ncc(CN3CCCC3)n2CC1`, 23.1%. Regarding `COc1cccc(C(NCc2ccc(SC)cc2)c2nccn2C)c1` (stereo not drawn), the INHIBITION is 51.2%. As for `Oc1ccc(-c2c(-c3ccccc3)ncn2C[C@H]2CCCN2)cc1`, the INHIBITION was -9.17%. As for `Cc1c(C(=O)NCCC2CN(C)CCO2)n(C)c2c(C)cccc12` (stereo not drawn), the figure is 33.4%; as for `COCC1CC2(CCN(Cc3nccs3)CC2)CN1Cc1ccccn1` (stereo not drawn), 71.1%; as for `CC1CCCCN1CCNC(=O)c1ccn(-c2ccccc2)n1` (stereo not drawn), 7.12%.

With `CN(C)C(=O)CN1CCC2(COCc3cnc(-c4ccccc4)nc32)C1` (stereo not drawn), the INHIBITION came out at 91%. Regarding `COc1ccc(CN2C[C@H]3CN(Cc4ccncc4)C(=O)[C@H]3C2)cc1`, the INHIBITION amounted to 22.3%. As for `CCc1nc(C)sc1CN1CC[C@@](O)(CCOC)[C@H](C)C1`, the figure is 21.8%; as for `CCCc1n[nH]c(C2CN(C(=O)c3ccc[nH]3)CCO2)n1` (stereo not drawn), 27.8%. As for `Cc1nc(C)c(C(=O)N2CCc3nnc(C4CCCCN4C)n3CC2)o1` (stereo not drawn), the figure is -4.68%; as for `CS(=O)(=O)NC1CCCN(C(=O)COCc2ccccc2)C1` (stereo not drawn), -75.98%. Regarding `CC(C)c1nc(C2CCCN2Cc2ccno2)no1` (stereo not drawn), the INHIBITION was 17%.

Take `Cc1cc(CN2CCN(C(=O)NCc3cccs3)CC2)on1`: the INHIBITION is on record as 14.1%. For `NC1(C(=O)NCC2CCCN(Cc3cccc4nonc34)C2)CCC1` (stereo not drawn), the INHIBITION is listed as 62.8%. As for `CC(C)c1nc(C2CCCN2CCS(C)(=O)=O)no1` (stereo not drawn), the figure is 31.5%; as for `c1ccc2ncc(CC3CCNCC3)cc2c1`, -0.232%. As for `Cc1ncsc1CN1CC[C@H]2OCC[C@@]2(C(=O)NC(C)C)C1`, the figure is 11.1%; as for `CCc1cc(N2CCCC(c3noc(CC)n3)C2)ncn1` (stereo not drawn), 58.5%. As for `Cc1nn(C)c(C)c1C1CCCN1Cc1nc(-c2ccccn2)no1` (stereo not drawn), the figure is 11.9%.

Turning to `COCC(=O)N1CCCC1c1cc(N2CCN(C(C)=O)CC2)cc(C)n1` (stereo not drawn), the INHIBITION is on record as 18.9%. For `O=S(=O)(c1ccc(F)cc1)N1CCN(CCCn2ccnc2)CC1`, the INHIBITION is -49.3%.

Regarding `FC(F)(F)C1CN(Cc2cccc(-c3ccccn3)c2)CCO1` (stereo not drawn), the INHIBITION is reported as 4.93%. As for `c1ccc(NC[C@@H]2CCC[C@@H]3CN(Cc4nccs4)C[C@@H]32)nc1`, the figure is 51.2%.
